The values that follow come from PubChem BioAssay (NCI).

Test [1] is described as follows: NCI Yeast Anticancer Drug Screen. Data for the rad50 strain (AID 155).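 Further: 0% = growth of vehicle-only cultures of the same strain.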 As to conditions: S. cerevisiae rad50 strain growth inhibition; at 50.0 µM; stronger effect = higher value. The essentials:
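Vehicle-treated cultures provide the reference for the growth inhibition reported for compound-exposed, repair-deficient yeast.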

The nature of test [2]: NCI Yeast Anticancer Drug Screen. Data for the mec2-1 strain (AID 157). The conditions noted are these: S. cerevisiae mec2-1 strain, at 50.0 µM, stronger effect = higher value. The method, boiled down: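 mec2-1 yeast strain, carrying an alteration in DNA damage repair or cell cycle control, was exposed to compounds; growth inhibition was measured relative to vehicle-treated controls.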

Test [3] can be described thus: NCI Yeast Anticancer Drug Screen. Data for the sgs1 mgt1 strain (AID 161).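 Further: 0% = growth of cultures given vehicle only.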 The conditions noted are these: S. cerevisiae sgs1 mgt1 strain, at 50.0 µM, stronger effect = higher value. The essentials: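 Percent growth inhibition was derived by comparing compound-exposed mutant yeast with vehicle-exposed cultures. The strain carries alterations in DNA damage repair.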
A short description of test [4]: NCI Yeast Anticancer Drug Screen. Data for the cln2 rad14 strain (AID 165).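 Further: 0% = growth equal to vehicle treated cultures.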 The conditions noted are these: S. cerevisiae cln2 rad14 strain, at 50.0 µM, stronger effect = higher value. The essentials:
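Yeast carrying cln2 and rad14 alterations (cell cycle control and DNA damage repair) were exposed to compounds. Growth inhibition was measured against vehicle-treated controls.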

A short description of test [5]: NCI Yeast Anticancer Drug Screen. Data for the bub3 strain (AID 167). The conditions noted are these: S. cerevisiae bub3 mutant strain, at 50.0 µM, stronger effect = higher value. The method, boiled down: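 Mutant yeast screening strain plus compound; vehicle-treated cultures serve as the 0% inhibition reference.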
The nature of test [6]: NCI Yeast Anticancer Drug Screen. Data for the mlh1 rad18 strain (AID 175). The conditions noted are these: S. cerevisiae mlh1 rad18 strain growth inhibition; at 50.0 µM; stronger effect = higher value. The method, boiled down:
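Growth inhibition of the yeast strain was measured after compound exposure and expressed relative to vehicle-treated controls. The strain carries defined defects in DNA damage repair.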

The structures appear in SMILES notation. Compounds without any hit were thinned out: in the full panel of roughly 79,000, 15% have a hit. Values without a mark were called inactive. Calls of active or inactive are those of the source. No stated cut-off is given here; in the data, active means growth inhibition above about 70%; inactive means the rest.

For the compound `Nc1nc2c(ncn2C2C=CC(CO)C2)c(=O)[nH]1` (stereo unspecified), the growth inhibition in test [1] was 7.6%; in test [2] it was 12.5%; in test [3], 3.9%; in test [4], 10.4%; in test [5], -2.1%; in test [6], 4.25%.

Take `Cc1c2ccccc2nc(CSCCO)[n+]1[O-]`: the growth inhibition in test [1] was -10.8%; in test [2], -22.1%; in test [3], -7.95%; in test [4] it was -2.1%; in test [5], 5.5%; in test [6], -16.2%.

With `CCOC(=O)/C=C/C(=O)N(C)c1ccccc1`, the growth inhibition in test [1] is -12.2%; in test [2], -7.15%; in test [3], -5.3%; in test [4], -0.5%; in test [5], -12.7%; in test [6], -18.6%.

As for `Cc1cc(=O)c2c3c(ccc2[nH]1)Oc1ccccc1O3`, the growth inhibition in test [1] was 7.9%; in test [2], 5.95%; in test [3] it was 5.2%; in test [4], 8.45%; in test [5] it was 7.1%; in test [6], 13.1%.

As to `CN(C)c1ccccc1CC(=O)Nc1ccccc1`, the growth inhibition was -12.6% in test [1]; 4.45% in test [2]; -5.85% in test [3]; -21.8% in test [4]; 1.9% in test [5]; 3.1% in test [6].

With `O=C(CN1CCCc2ccccc21)c1ccc(Cl)cc1`, the growth inhibition is -13.2% in test [1]; -2.05% in test [2]; 2.55% in test [3]; 9.2% in test [4]; 14.1% in test [5]; 4.35% in test [6].

For `CC1(c2ccccc2)CCN(C2CC2)CO1` (stereo unspecified), the growth inhibition was 34.6% in test [1]; 15.2% in test [2]; 51.6% in test [3]; 45.2% in test [4]; 48.5% in test [5]; -52% in test [6].

In the case of `CCCCNC(=S)SSSSC(=S)NCCCC`, the growth inhibition in test [1] is -8.45%; in test [2] it was -14%; in test [3], -6.05%; in test [4], -53.5%; in test [5] it was 8.7%; in test [6], -7.55%.

As for `CN1C(=O)C2C=CC1c1ccccc12` (stereo unspecified), the growth inhibition in test [1] was -0.75%; in test [2], -3.95%; in test [3] it was -8.8%; in test [4], -37%; in test [5], -6.5%; in test [6], 2.55%.

On to `CCC1COC(Nc2cccc3c2CCCC3)=N1` (stereo unspecified), for which the growth inhibition is -0.05% in test [1]; -6.7% in test [2]; -8.75% in test [3]; -30.4% in test [4]; 17.7% in test [5]; 4.55% in test [6].

Take `O=C(N/C(=C\c1ccccc1)C(=O)N1CCNCC1)c1ccccc1`: the growth inhibition in test [1] was -1%; in test [2], 5.3%; in test [3], 0.65%; in test [4], -26.8%; in test [5], 1.15%; in test [6] it was 9.65%.

Take `Cc1ccc(N=C2C(c3ccccc3)=C(SC3=C(c4ccccc4)C(=Nc4ccc(C)cc4)c4ccccc43)c3ccccc32)cc1`: the growth inhibition in test [1] was 12.9%; in test [2], 0.7%; in test [3], 3.9%; in test [4], 15.2%; in test [5] it was -3%; in test [6] it was -8.65%.

As to `N#Cc1c(-c2cccn(-c3ccccc3)c2=O)cc(-c2ccccc2)[nH]c1=O`, the growth inhibition in test [1] was 1.55%; in test [2] it was -5.65%; in test [3], -5.7%; in test [4], -19.1%; in test [5], 0.9%; in test [6], 9.1%.

Regarding `COC(=O)CC1(O)C=CCCC1c1ccccc1` (stereo unspecified), the growth inhibition in test [1] is -23.2%; in test [2], -7.6%; in test [3], 2.35%; in test [4] it was 0.3%; in test [5], -7.5%; in test [6], -35%.

As for `O=C(CN1CCCC1=O)CS(=O)(=O)c1ccccc1`, the growth inhibition in test [1] was -14.5%; in test [2] it was -5.3%; in test [3], -20.3%; in test [4], -0.6%; in test [5] it was -9.6%; in test [6], 2.3%.

With `COC(OC)c1cc(C(=O)O)c2ccccc2n1`, the growth inhibition in test [1] is -9.45%; in test [2] it was -31.2%; in test [3] it was -9.85%; in test [4] it was -4.6%; in test [5], -22.2%; in test [6], -6.6%.

On to `CCC(C(=O)c1ccccc1)C1(C(=O)OC)NC(=S)NC(=O)C1C#N` (stereo unspecified), for which the growth inhibition in test [1] is 3.25%; in test [2], -2.85%; in test [3] it was -2.55%; in test [4], -17.9%; in test [5], -8.05%; in test [6], 4%.

Take `C[n+]1c(-c2ccc(/C=N/NC(=O)c3cc(O)c(C(=O)N/N=C/c4ccc(-c5cn6ccccc6[n+]5C)cc4)cc3O)cc2)cn2ccccc21`: the growth inhibition in test [1] was -31%; in test [2] it was -13.5%; in test [3], -15.7%; in test [4], -39.5%; in test [5], -31.9%; in test [6], -10.5%.

With `COc1ccccc1Cn1nc(OC)c2cc([N+](=O)[O-])ccc21`, the growth inhibition in test [1] is 27.6%; in test [2], 30.6%; in test [3], -6.1%; in test [4], 2.05%; in test [5], -17.9%; in test [6] it was -64.7%.

Take `O=C1OCCC1=P(c1ccccc1)(c1ccccc1)c1ccccc1`: the growth inhibition was -5.6% in test [1]; -30.9% in test [2]; 6.9% in test [3]; 9.45% in test [4]; -7.4% in test [5]; -4.85% in test [6].

For `O=C1c2cc([N+](=O)[O-])sc2C(=O)c2ccsc21`, the growth inhibition is 88.6% (active) in test [1]; 89.3% (active) in test [2]; 91.2% (active) in test [3]; 90.2% (active) in test [4]; 91.1% (active) in test [5]; 90.7% (active) in test [6].
